Test results reported in PubChem BioAssay (Tox21).
Values without a mark were called inactive. Records with an inconclusive call do not appear. Entries that show only a call come without a potency. Calls of active or inactive are those of the source. Unless noted, the call rests on the fitted dose curve.

What was measured:
[1] = qHTS assay to identify small molecule antagonists of the sonic hedgehog signaling (Shh) pathway (AID 1259369); further: nearly all actives have a fitted effect of over 45% in size; further: potency means the concentration at half of the fitted maximal effect
Procedure, shortened: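 NIH/3T3-derived 3T3Gli1-Luc cells with stably integrated Gli1-Luc reporter were preincubated 4hr at 37 C, then given compounds in DMSO plus Shh conditioned medium and incubated 24hr. Firefly luciferase luminescence read after 30min reagent at room temperature.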

[2] = qHTS assay to identify small molecule agonists of the androgen receptor (AR) signaling pathway in the presence of an antagonist - cell viability counter screen (AID 1259379; active means well fitted curve in the direction sought with a large enough effect in the repeat runs; an effect the other way counts as inactive or inconclusive; further: nearly all actives have a fitted effect of over 25% in size; further: potency means the concentration at half of the fitted maximal effect)
Procedure, shortened: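 MDA-kb2 human breast carcinoma cells (stable MMTV-luciferase, AR/GR responsive) were seeded 3,000 cells/well, pre-incubated 5 hr at 37C without CO2, then given 3.0uM nilutamide and compounds at 15 concentrations for 16 hr. Viability was read by CellTiter-Fluor fluorescence.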

[3] = qHTS assay to identify small molecule agonists of the estrogen receptor beta (ER-beta) signaling pathway - cell viability counter screen (AID 1259380; active means well fitted curve in the direction sought with a large enough effect in the repeat runs; an effect the other way counts as inactive or inconclusive; further: nearly all actives have a fitted effect of over 30% in size; further: potency means the concentration at half of the fitted maximal effect)
Procedure, shortened: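 ER-beta-UAS-bla HEK293T cells in medium with 2% charcoal-stripped FBS were preincubated 6 hr at 37C, dosed with compound in DMSO for 16 hr, then after the bla read, CellTiter-Glo was added for 30 min at room temperature; luminescence recorded.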

[4] = qHTS assay to identify small molecule antagonists of the estrogen receptor beta (ER-beta) signaling pathway - cell viability counter screen (AID 1259382; active means well fitted curve in the direction sought with a large enough effect in the repeat runs; an effect the other way counts as inactive or inconclusive;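 further: HEK293T cells carrying ER-beta-UAS-bla reporter stimulated with estradiol; series mostly up to about 92 µM; nearly all actives have a fitted effect of over 55% in size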)
Procedure, shortened: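 ER-beta-UAS-bla HEK293T cells (2,000/well, 2% charcoal-stripped FBS) were pre-incubated 6 hr at 37C, then given compound plus 1nM final 17-beta-estradiol for 16 hr. Viability was read in the same wells by CellTiter-Glo luminescence after 30 min at room temperature.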

[5] = target: Estrogen receptor (Homo sapiens) (UniProt P03372); experiment: qHTS assay to identify small molecule agonists of the estrogen receptor alpha (ER-alpha) signaling pathway in the presence of an antagonist (AID 1259383); further: top concentration of the series differs between compounds; nearly all actives have a fitted effect of over 15% in size
Procedure, shortened: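 VM7Luc4E2 cells (endogenous full-length ER-alpha, 4×ERE-luciferase) were precultured 5 days in phenol red-free medium with 10% charcoal-stripped FBS, given 10.0nM ICI-182,780 (final), then treated with compounds at 15 concentrations for 22hr at 37C; luminescence read with ONE-Glo.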

[6] = qHTS assay to identify small molecule agonists of the estrogen receptor alpha (ER-alpha) signaling pathway in the presence of an antagonist - cell viability counter screen (AID 1259386; active means well fitted curve in the direction sought with a large enough effect in the repeat runs; an effect the other way counts as inactive or inconclusive;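 further: cells exposed to compounds for 22 h at 37 °C before the viability read; nearly all actives have a fitted effect of over 30% in size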; further: potency means the concentration at half of the fitted maximal effect)
Procedure, shortened: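 VM7Luc4E2 cells (endogenous full-length ER-alpha, 4×ERE-luciferase) were held 5 days in phenol red-free medium with 10% charcoal-stripped FBS, plated, then given 10.0nM ICI-182,780 and compounds at 15 concentrations for 22hr at 37C; viability read by CellTiter-Fluor fluorescence.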

[7] = target: Progesterone receptor (Homo sapiens) (UniProt P06401); experiment: qHTS assay to identify small molecule agonists of the progesterone receptor (PR) signaling pathway (AID 1346784); further: nearly all actives have a fitted effect of over 30% in size
Procedure, shortened: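 The screen uses PR-UAS-bla HEK 293T cells in charcoal-stripped serum (2%). Compounds are applied for 16 hr at 37C after a 6 hr pre-incubation, and reporter activity is detected with a FRET beta-lactamase substrate after 2 hr at room temperature.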

[8] = target: Progesterone receptor (Homo sapiens) (UniProt P06401); experiment: qHTS assay to identify small molecule antagonists of the progesterone receptor (PR) signaling pathway (AID 1346795; active means well fitted inhibition curve with a large enough effect in the signal ratio in the repeat runs, not every such curve was filed as active; the % refers to the signal ratio; further: potency means the concentration at half of the fitted maximal effect)
Procedure, shortened: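 After 6 hr plating at 37C in 2% stripped-serum medium, PR-UAS-bla HEK293T cells got compounds, then 1 nM R5020. Sixteen hours later, LiveBLAzer substrate was applied for 2 hr at room temperature and fluorescence was recorded.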

[9] = qHTS assay to identify small molecule agonists of the progesterone receptor (PR) signaling pathway - cell viability counter screen (AID 1346799); further: nearly all actives have a fitted effect of over 45% in size; further: potency means the concentration at half of the fitted maximal effect
Procedure, shortened: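 Viability was scored by ATP luminescence (CellTiter-Glo, 30 min, room temperature) in the same wells used for the reporter readout, after 16 hr compound exposure of PR-UAS-bla HEK293T cells.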

[10] = qHTS assay to identify small molecule antagonists of the TGF-beta/Smad signaling pathway - cell viability counter screen (AID 1346824; active means well fitted curve in the direction sought with a large enough effect in the repeat runs; an effect the other way counts as inactive or inconclusive; further: nearly all actives have a fitted effect of over 50% in size)
Procedure, shortened: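 SBE-bla HEK 293T cells were plated overnight at 37 C, then given compounds in DMSO plus TGF-beta1 (added as 0.25 ng/mL solution) for 5 hr. After the bla read, CellTiter-Glo was added to the same wells and luminescence read after 30 min at room temperature.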

[11] = qHTS assay to identify small molecule agonists of the TGF-beta/Smad signaling pathway - cell viability counter screen (AID 1346829; active means well fitted curve in the direction sought with a large enough effect in the repeat runs; an effect the other way counts as inactive or inconclusive; further: top concentration of the series differs between compounds; nearly all actives have a fitted effect of over 45% in size)
Procedure, shortened: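 In parallel with the Smad reporter read, viability of HEK 293T cells stably carrying SBE-bla is quantified by ATP luminescence following 5 hr compound treatment.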

[12] = qHTS assay to identify small molecule agonists of the TGF-beta/Smad signaling pathway (AID 1346859; active means well fitted activation curve with a large enough effect in the signal ratio in the repeat runs, not every such curve was filed as active; the % refers to the signal ratio; further: series mostly up to about 77 µM)
Procedure, shortened: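 Dual-wavelength fluorescence (460/530 nm emission) quantified beta-lactamase expression under the Smad binding element in HEK 293T cells following 5 hr compound treatment at 37 C.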

[13] = qHTS assay to identify small molecule agonists or antagonists of the thyroid stimulating hormone receptor (TSHR) signaling pathway - wild type cell line counter screen (AID 1259384)
Procedure, shortened: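 Wild-type HEK293 cells were plated 18 h at 37 C/5% CO2, pin-dosed with compound plus Ro20-1724 medium, held 30 min at room temperature, then given cAMP-d2 and anti-cAMP-cryptate; fluorescence was read after 1 h. Fifteen concentrations, triplicate.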

[14] = target: Thyrotropin receptor (Homo sapiens) (UniProt P16473); experiment: qHTS assay to identify small molecule antagonists of the thyroid stimulating hormone receptor (TSHR) signaling pathway (AID 1259385); further: nearly all actives have a fitted effect of over 20% in size
Procedure, shortened: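 TSHR-HEK293 cells were plated and held 18 h at 37C/5% CO2, then given compound plus Ro20-1724 and stimulated with TSH at 1.5 ng/mL final. After 30 min at room temperature, cAMP was detected with cAMP-d2/anti-cAMP-cryptate (1 h) by fluorescence.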

[15] = target: Thyrotropin-releasing hormone receptor (Homo sapiens) (UniProt P34981); experiment: qHTS assay to identify small molecule antagonists of the thyrotropin-releasing hormone receptor (TRHR) signaling pathway (AID 1346877; active means well fitted inhibition curve with a large enough effect in the repeat runs, not every such curve was filed as active; further: series mostly up to about 51 µM)
Procedure, shortened: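 TRHR-expressing HEK293 cells were seeded, cultured 18 h at 37 °C, then loaded with calcium dye for 2 h. Compounds were pre-incubated 5 min at room temperature before 1 nM TRH (final) was added, and kinetic fluorescence was recorded for 3 min.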

[16] = target: Thyrotropin-releasing hormone receptor (Homo sapiens) (UniProt P34981); experiment: qHTS assay to identify small molecule agonists of the thyrotropin-releasing hormone receptor (TRHR) signaling pathway (AID 1346891); further: series mostly up to about 58 µM
Procedure, shortened: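 Kinetic fluorescence (3 min, 1 s intervals) reported intracellular calcium after compound transfer onto TRHR-Hek293 cells pre-loaded with dye for 2 h at 37 °C.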

[17] = qHTS assay to identify small molecule antagonists of the progesterone receptor (PR) signaling pathway - cell viability counter screen (AID 1346798; active means well fitted curve in the direction sought with a large enough effect in the repeat runs; an effect the other way counts as inactive or inconclusive; further: series mostly up to about 92 µM; nearly all actives have a fitted effect of over 50% in size)
Procedure, shortened: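 Viability was determined by ATP-based luminescence (CellTiter-Glo) in PR-UAS-bla HEK293T cells cultured in 2% charcoal-stripped serum and incubated 16 hr with compounds under R5020 stimulation.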

[18] = target: Androgen receptor (Homo sapiens) (UniProt P10275); experiment: qHTS assay to identify small molecule agonists of the androgen receptor (AR) signaling pathway in the presence of an antagonist (AID 1259381); further: nearly all actives have a fitted effect of over 15% in size
Procedure, shortened: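 MDA-kb2 human breast carcinoma cells carrying an MMTV-luciferase reporter (AR- and GR-responsive) were treated with compounds at 15 concentrations plus 3.0uM final nilutamide for 16hr at 37C without CO2; luminescence was read after ONE-Glo addition.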

Sequence of Thyrotropin receptor (Homo sapiens) (P16473 whole entry, looked up): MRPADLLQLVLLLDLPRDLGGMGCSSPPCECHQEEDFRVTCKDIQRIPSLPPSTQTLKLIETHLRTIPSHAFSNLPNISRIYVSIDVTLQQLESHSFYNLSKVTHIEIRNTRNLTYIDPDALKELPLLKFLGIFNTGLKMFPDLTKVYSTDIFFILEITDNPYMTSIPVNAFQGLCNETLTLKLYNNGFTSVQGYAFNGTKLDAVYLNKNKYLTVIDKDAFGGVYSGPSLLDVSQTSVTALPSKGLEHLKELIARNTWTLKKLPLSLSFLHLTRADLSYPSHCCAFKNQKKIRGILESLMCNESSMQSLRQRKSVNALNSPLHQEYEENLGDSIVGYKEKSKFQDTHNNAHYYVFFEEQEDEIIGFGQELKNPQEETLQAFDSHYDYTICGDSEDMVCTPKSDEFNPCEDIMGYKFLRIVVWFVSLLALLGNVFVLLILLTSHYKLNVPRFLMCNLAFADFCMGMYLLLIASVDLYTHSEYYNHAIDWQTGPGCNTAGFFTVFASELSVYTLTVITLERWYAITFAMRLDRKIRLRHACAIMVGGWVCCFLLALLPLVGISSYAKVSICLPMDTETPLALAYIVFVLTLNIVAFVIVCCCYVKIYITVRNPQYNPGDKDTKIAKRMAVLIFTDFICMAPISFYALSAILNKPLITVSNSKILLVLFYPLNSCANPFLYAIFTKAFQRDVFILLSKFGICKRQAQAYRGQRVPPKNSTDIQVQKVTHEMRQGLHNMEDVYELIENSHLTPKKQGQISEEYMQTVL
Sequence of Thyrotropin-releasing hormone receptor (Homo sapiens) (P34981 whole entry, looked up): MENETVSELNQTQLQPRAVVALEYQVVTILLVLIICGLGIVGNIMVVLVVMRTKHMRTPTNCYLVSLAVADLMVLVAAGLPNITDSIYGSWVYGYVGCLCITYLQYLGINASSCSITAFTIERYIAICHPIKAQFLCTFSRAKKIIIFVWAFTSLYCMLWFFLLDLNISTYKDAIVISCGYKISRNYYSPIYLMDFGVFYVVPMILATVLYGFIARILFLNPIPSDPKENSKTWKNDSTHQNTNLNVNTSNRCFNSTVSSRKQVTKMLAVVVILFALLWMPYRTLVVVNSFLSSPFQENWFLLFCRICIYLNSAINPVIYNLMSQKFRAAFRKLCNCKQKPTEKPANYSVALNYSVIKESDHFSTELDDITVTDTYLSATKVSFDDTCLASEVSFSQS
Sequence of Progesterone receptor (Homo sapiens) (P06401 whole entry, looked up): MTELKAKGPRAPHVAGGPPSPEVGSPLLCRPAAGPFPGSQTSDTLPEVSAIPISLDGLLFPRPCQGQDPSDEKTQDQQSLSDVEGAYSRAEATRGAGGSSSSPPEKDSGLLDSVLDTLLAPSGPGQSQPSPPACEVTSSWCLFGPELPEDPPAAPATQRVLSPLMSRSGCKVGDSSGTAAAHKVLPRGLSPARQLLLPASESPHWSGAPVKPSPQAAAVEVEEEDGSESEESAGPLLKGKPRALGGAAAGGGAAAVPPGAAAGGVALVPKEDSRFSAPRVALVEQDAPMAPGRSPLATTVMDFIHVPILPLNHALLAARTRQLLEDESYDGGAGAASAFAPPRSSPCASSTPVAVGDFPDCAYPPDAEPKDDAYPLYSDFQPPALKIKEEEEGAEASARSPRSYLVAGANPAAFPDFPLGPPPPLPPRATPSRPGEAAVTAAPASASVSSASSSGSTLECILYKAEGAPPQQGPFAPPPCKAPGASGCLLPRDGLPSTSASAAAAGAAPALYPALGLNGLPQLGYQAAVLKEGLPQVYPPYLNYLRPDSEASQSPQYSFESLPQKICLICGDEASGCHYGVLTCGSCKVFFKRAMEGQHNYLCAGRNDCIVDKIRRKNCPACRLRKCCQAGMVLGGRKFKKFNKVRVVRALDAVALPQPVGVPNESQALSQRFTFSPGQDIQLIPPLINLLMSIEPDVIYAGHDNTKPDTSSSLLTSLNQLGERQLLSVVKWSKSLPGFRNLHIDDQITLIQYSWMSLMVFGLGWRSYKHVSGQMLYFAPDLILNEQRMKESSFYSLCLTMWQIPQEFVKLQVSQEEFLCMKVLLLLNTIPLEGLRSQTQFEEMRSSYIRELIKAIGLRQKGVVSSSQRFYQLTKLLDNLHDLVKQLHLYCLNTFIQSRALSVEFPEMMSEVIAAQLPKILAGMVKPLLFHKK
Sequence of Estrogen receptor (Homo sapiens) (P03372 whole entry, looked up): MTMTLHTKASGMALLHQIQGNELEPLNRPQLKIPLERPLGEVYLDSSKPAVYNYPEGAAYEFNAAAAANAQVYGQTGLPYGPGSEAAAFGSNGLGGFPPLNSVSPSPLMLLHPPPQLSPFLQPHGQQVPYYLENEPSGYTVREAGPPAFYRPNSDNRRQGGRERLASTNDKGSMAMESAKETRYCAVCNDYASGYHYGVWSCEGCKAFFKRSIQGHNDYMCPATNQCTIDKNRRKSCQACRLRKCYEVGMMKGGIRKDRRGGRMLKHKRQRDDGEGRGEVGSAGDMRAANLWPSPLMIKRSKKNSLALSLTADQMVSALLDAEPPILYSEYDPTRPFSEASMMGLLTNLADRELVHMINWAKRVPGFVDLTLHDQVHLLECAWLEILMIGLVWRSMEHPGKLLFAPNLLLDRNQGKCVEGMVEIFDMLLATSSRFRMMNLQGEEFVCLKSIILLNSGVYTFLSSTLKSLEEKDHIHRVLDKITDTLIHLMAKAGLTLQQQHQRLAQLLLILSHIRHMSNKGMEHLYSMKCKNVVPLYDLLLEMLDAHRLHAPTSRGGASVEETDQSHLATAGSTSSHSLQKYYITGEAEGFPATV
Sequence of Androgen receptor (Homo sapiens) (P10275 whole entry, looked up): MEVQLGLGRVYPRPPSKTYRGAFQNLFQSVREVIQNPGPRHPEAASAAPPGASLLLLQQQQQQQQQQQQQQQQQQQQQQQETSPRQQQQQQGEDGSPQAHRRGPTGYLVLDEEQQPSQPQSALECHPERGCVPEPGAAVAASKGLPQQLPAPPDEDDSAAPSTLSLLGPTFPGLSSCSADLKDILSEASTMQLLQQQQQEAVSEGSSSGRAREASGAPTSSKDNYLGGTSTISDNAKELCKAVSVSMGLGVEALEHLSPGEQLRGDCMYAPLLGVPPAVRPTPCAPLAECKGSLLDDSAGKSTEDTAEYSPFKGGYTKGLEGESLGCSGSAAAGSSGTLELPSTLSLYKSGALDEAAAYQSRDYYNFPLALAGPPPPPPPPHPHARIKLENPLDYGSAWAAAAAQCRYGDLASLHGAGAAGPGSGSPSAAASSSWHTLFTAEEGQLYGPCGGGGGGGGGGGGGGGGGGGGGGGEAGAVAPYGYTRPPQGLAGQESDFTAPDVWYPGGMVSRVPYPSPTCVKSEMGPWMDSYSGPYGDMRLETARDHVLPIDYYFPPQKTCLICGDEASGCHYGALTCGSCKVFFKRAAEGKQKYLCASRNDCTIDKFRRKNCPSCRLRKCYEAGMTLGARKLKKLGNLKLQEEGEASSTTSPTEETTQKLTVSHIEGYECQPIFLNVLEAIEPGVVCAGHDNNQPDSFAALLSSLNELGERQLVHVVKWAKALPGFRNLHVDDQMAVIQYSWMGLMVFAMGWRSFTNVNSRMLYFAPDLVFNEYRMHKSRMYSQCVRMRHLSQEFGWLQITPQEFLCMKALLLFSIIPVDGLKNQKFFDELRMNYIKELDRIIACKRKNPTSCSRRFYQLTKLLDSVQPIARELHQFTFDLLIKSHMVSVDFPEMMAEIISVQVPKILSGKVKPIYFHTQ

CC1=CCC(C(C)C)C=C1 (configuration not stated)
Potency [1]: inactive
Potency [2]: inactive
Potency [3]: inactive
Potency [4]: inactive
Potency [5]: inactive
Potency [6]: inactive
outcome [7]: inactive
Potency [8]: inactive
Potency [9]: inactive
Potency [10]: inactive
Potency [11]: inactive
outcome [12]: inactive

CCCCCCCCCCCCC(=O)O
Potency [1]: 2.74 µM (active)
Potency [2]: inactive
Potency [5]: inactive
Potency [13]: inactive
Potency [14]: inactive
Potency [6]: inactive
Potency [8]: inactive
Potency [9]: 19.4 µM (active)
Potency [10]: inactive
Potency [11]: inactive
outcome [12]: inactive
outcome [15]: inactive
Potency [16]: inactive

COCCCCCCCCOCCC[Si](C)(O[Si](C)(C)C)O[Si](C)(C)C
Potency [1]: inactive
Potency [2]: 17.2 µM (active)
Potency [4]: inactive
Potency [5]: inactive
Potency [14]: inactive
Potency [6]: 24.3 µM (active)
outcome [7]: inactive
Potency [8]: inactive
Potency [10]: inactive
Potency [11]: inactive
outcome [12]: inactive
outcome [15]: inactive
Potency [16]: inactive

O=C1CCCCCO1
Potency [1]: inactive
Potency [3]: inactive
Potency [4]: inactive
Potency [5]: inactive
Potency [13]: inactive
Potency [14]: inactive
Potency [6]: inactive
outcome [7]: inactive
Potency [8]: inactive
Potency [17]: inactive
Potency [9]: inactive
Potency [10]: inactive
Potency [11]: inactive
outcome [12]: inactive
outcome [15]: inactive
Potency [16]: inactive

CC(C)=CCCC(C)CC=O (configuration not stated)
Potency [1]: inactive
Potency [2]: inactive
Potency [4]: inactive
Potency [13]: inactive
Potency [14]: inactive
Potency [6]: inactive
outcome [7]: inactive
Potency [17]: inactive
Potency [9]: inactive
Potency [10]: inactive
Potency [11]: inactive
outcome [12]: inactive

CCCCCCCCCCCCCCCBr
Potency [1]: inactive
Potency [2]: inactive
Potency [4]: inactive
Potency [5]: inactive
Potency [13]: inactive
Potency [14]: inactive
Potency [6]: inactive
outcome [7]: inactive
Potency [8]: inactive
Potency [17]: inactive
Potency [10]: inactive
Potency [11]: inactive
outcome [12]: inactive

CN1CCN(C2=Nc3ccccc3Sc3ccc(Cl)cc32)CC1
Potency [1]: inactive
Potency [2]: inactive
Potency [18]: inactive
Potency [13]: inactive
Potency [14]: inactive
Potency [6]: inactive
outcome [7]: inactive
Potency [17]: inactive
Potency [9]: inactive
Potency [10]: inactive
Potency [11]: inactive
outcome [15]: inactive
Potency [16]: inactive

CC(C)(C)C(=O)OCOP(=O)(COCCn1cnc2c(N)ncnc21)OCOC(=O)C(C)(C)C
Potency [1]: 2.98 µM (active)
Potency [3]: 9.44 µM (active)
Potency [4]: inactive
Potency [13]: inactive
Potency [14]: inactive
Potency [6]: inactive
outcome [7]: inactive
Potency [10]: inactive
outcome [12]: inactive

N#Cc1cc2ccccc2c2ccccc12
Potency [1]: inactive
Potency [2]: inactive
Potency [4]: inactive
Potency [5]: inactive
Potency [13]: inactive
Potency [14]: inactive
Potency [6]: inactive
outcome [7]: inactive
Potency [9]: inactive
Potency [10]: inactive
Potency [11]: inactive
outcome [12]: inactive
outcome [15]: inactive
Potency [16]: inactive

C=CCCCCCC
Potency [1]: 58.9 µM (active)
Potency [3]: inactive
Potency [4]: inactive
Potency [5]: inactive
Potency [13]: inactive
Potency [14]: inactive
Potency [6]: inactive
outcome [7]: inactive
Potency [8]: inactive
Potency [17]: inactive
Potency [9]: inactive
Potency [10]: inactive
Potency [11]: inactive
outcome [12]: inactive
outcome [15]: inactive
Potency [16]: inactive

O=S(=O)(O)c1ccc(O)c2ncccc12
Potency [1]: inactive
Potency [2]: inactive
Potency [4]: inactive
Potency [5]: inactive
Potency [13]: inactive
Potency [14]: inactive
Potency [6]: inactive
outcome [7]: inactive
Potency [9]: inactive
Potency [10]: inactive
Potency [11]: inactive
outcome [12]: inactive

O=C(O)Cc1sc(-c2ccccc2)nc1-c1ccc(Cl)cc1
Potency [1]: inactive
Potency [3]: 21.1 µM (active)
Potency [18]: inactive
Potency [5]: inactive
Potency [13]: inactive
Potency [14]: inactive
Potency [6]: inactive
outcome [7]: inactive
Potency [8]: inactive
Potency [10]: inactive
Potency [11]: inactive
outcome [15]: inactive
Potency [16]: inactive

Cl/C(=C\n1cncn1)c1ccc(Cl)cc1Cl
Potency [1]: inactive
Potency [3]: inactive
Potency [13]: inactive
Potency [14]: inactive
Potency [6]: inactive
outcome [7]: inactive
Potency [10]: inactive
Potency [11]: inactive
outcome [12]: inactive
outcome [15]: inactive
Potency [16]: inactive

COc1cc(C(C)(C)C)c(O)c(C(C)(C)C)c1
Potency [1]: inactive
Potency [3]: inactive
Potency [4]: inactive
Potency [13]: inactive
Potency [14]: inactive
Potency [6]: inactive
outcome [7]: inactive
Potency [8]: inactive
Potency [17]: inactive
Potency [9]: inactive
Potency [10]: inactive
Potency [11]: inactive
outcome [12]: inactive
outcome [15]: inactive
Potency [16]: inactive

CCCCOC(=O)c1ccccc1C(=O)OCC(CC)CCCC (configuration not stated)
Potency [1]: inactive
Potency [3]: inactive
Potency [4]: inactive
Potency [5]: inactive
Potency [13]: inactive
Potency [14]: inactive
Potency [6]: inactive
outcome [7]: inactive
Potency [8]: 48.6 µM (active)
Potency [17]: inactive
Potency [9]: inactive
Potency [10]: inactive
Potency [11]: inactive
outcome [12]: inactive
outcome [15]: inactive
Potency [16]: inactive

O=C1Nc2cc(Cl)ccc2Oc2ccccc21
Potency [1]: inactive
Potency [3]: inactive
Potency [18]: inactive
Potency [4]: inactive
Potency [5]: inactive
Potency [14]: inactive
Potency [6]: inactive
outcome [7]: inactive
Potency [10]: inactive
Potency [11]: inactive
outcome [12]: inactive
outcome [15]: inactive
Potency [16]: inactive

CN1CCC[C@@H]1c1cccnc1
Potency [1]: inactive
Potency [2]: inactive
Potency [4]: inactive
Potency [6]: inactive
Potency [8]: inactive
Potency [17]: inactive
Potency [9]: inactive
Potency [10]: inactive
Potency [11]: inactive
outcome [12]: inactive
outcome [15]: inactive
Potency [16]: inactive

O=C(O)Cc1cc(I)c(Oc2ccc(O)c(I)c2)c(I)c1
Potency [1]: inactive
Potency [2]: inactive
Potency [14]: inactive
Potency [6]: inactive
outcome [7]: inactive
Potency [17]: inactive
Potency [9]: inactive
Potency [10]: inactive
Potency [11]: inactive
outcome [15]: inactive
Potency [16]: inactive

CC(=O)c1ccc2c(c1)[C@H](NC(=O)c1ccc(F)cc1)[C@@H](O)C(C)(C)O2
Potency [1]: inactive
Potency [2]: inactive
Potency [4]: inactive
Potency [14]: inactive
Potency [6]: inactive
outcome [7]: inactive
Potency [8]: inactive
Potency [17]: inactive
Potency [10]: inactive
Potency [11]: inactive
outcome [12]: inactive
outcome [15]: inactive
Potency [16]: inactive
